The assay is described as follows: chemical genetic growth profiling, strain panel (AID 1159580).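 Further: tested at 20 µM; growth read once vehicle control cultures reached saturation at 30 °C; 1 = growth at the plate median or of vehicle wells.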 Particulars: growth OD.
Setting [1] is: S. cerevisiae deletion strains, locus YAL040C, strain CLN3, stronger effect = lower value.
Where [2] appears, read: S. cerevisiae deletion strains, locus YCL061C, strain MRC1 (second series), stronger effect = lower value.
[3] abbreviates: S. cerevisiae deletion strains, locus YDR150W, strain NUM1, stronger effect = lower value.
The mark [4] stands for this setting: S. cerevisiae deletion strains, locus YDR363W, strain ESC2, stronger effect = lower value.
Setting [5] is: S. cerevisiae deletion strains, locus YER002W, strain NOP16, stronger effect = lower value.
Setting [6] is: S. cerevisiae deletion strains, locus YGR078C, strain PAC10, stronger effect = lower value.
Where [7] appears, read: S. cerevisiae deletion strains, locus YGR229C, strain SMI1, stronger effect = lower value.
The mark [8] stands for this setting: S. cerevisiae deletion strains, locus YJR075W, strain HOC1, stronger effect = lower value.
Setting [9] is: S. cerevisiae deletion strains, locus YMR263W, strain SAP30, stronger effect = lower value.
Where [10] appears, read: S. cerevisiae deletion strains, locus YNL153C, strain GIM3, stronger effect = lower value.
Where [11] appears, read: S. cerevisiae deletion strains, locus YNL175C, strain NOP13, stronger effect = lower value.
Where [12] appears, read: S. cerevisiae deletion strains, locus YNL197C, strain WHI3, stronger effect = lower value.
Where [13] appears, read: S. cerevisiae deletion strains, locus YNL224C, strain SQS1, stronger effect = lower value.
The mark [14] stands for this setting: S. cerevisiae deletion strains, locus YOR083W, strain WHI5 (second series), stronger effect = lower value.
The mark [15] stands for this setting: S. cerevisiae deletion strains, locus YPL241C, strain CIN2, stronger effect = lower value.
The mark [16] stands for this setting: S. cerevisiae deletion strains, locus YNL322C, strain KRE1, stronger effect = lower value.
The mark [17] stands for this setting: S. cerevisiae deletion strains, locus YPL055C, strain LGE1, stronger effect = lower value.

Hit rate of the full screen: of about 5,500 compounds, about 2,000 (36%) were called active. Roughly 18% stayed inconclusive and do not appear here. The list shows a part of the results. Values without a mark were called inactive. No stated cut-off is given here; in the data, active means normalized growth mostly below about 0.91 (no sharp cut-off); inconclusive means no clear call, values can overlap the other calls; inactive means mostly above about 0.92.

The record followed here is PubChem BioAssay AID1159580 (chemical genetic matrix, 2015).

Turning to `O=C(O)Cc1c[nH]c2ccc(O)cc12`, the normalized growth reads like this: under setting [1], 0.988; under setting [2], 1; under setting [3], 1.01; under setting [4], 1; under setting [5], 0.974; under setting [6], 0.979. Moreover, the normalized growth by setting is: under setting [7], 1.08; under setting [8], 1.01; under setting [9], 0.995; (S. cerevisiae deletion strains, locus YMR307W, strain GAS1, stronger effect = lower value) 1.01; under setting [10], 0.961; under setting [11], 0.982. In addition, the normalized growth was 0.975 under setting [12], 1.01 under setting [13], 1 under setting [14] and 0.992 under setting [15].
As to `O=C(O)Cc1ccc(O)c(O)c1`, the normalized growth was 1.05 under setting [1]; 1 under setting [2]; 1.01 under setting [3]; 0.993 under setting [4]; 0.996 under setting [5]; 1.02 under setting [6]. For the same molecule, the normalized growth runs as follows: under setting [7], 0.976; under setting [10], 1.02; under setting [11], 1.02; under setting [12], 1.02; under setting [13], 0.982; under setting [16], 1. Also, the normalized growth was 0.996 under setting [14] and 0.982 under setting [17].
As to `Cc1ccc(CC(=O)O)cc1`, the normalized growth (S. cerevisiae deletion strains, locus YAL013W, strain DEP1, stronger effect = lower value) was 0.973; the normalized growth (S. cerevisiae deletion strains, locus YBR229C, strain ROT2, stronger effect = lower value) was 0.978; the normalized growth (S. cerevisiae deletion strains, locus YDL101C, strain DUN1, stronger effect = lower value) was 0.938; the normalized growth under setting [3] was 0.884; the normalized growth (S. cerevisiae deletion strains, locus YEL061C, strain CIN8, stronger effect = lower value) is 1.02; the normalized growth under setting [6] was 0.926 (active). Besides, the normalized growth is, setting by setting: (S. cerevisiae deletion strains, locus YHR030C, strain SLT2, stronger effect = lower value) 1.04; (S. cerevisiae deletion strains, locus YHR087W, strain rtc3, stronger effect = lower value) 0.947; (S. cerevisiae deletion strains, locus YJR043C, strain POL32, stronger effect = lower value) 0.959; under setting [8], 0.885 (active); (S. cerevisiae deletion strains, locus YKL190W, strain CNB1, stronger effect = lower value) 1.01; (S. cerevisiae deletion strains, locus YLR039C, strain RIC1, stronger effect = lower value) 1.01. Besides, the normalized growth is, setting by setting: (S. cerevisiae deletion strains, locus YLR058C, strain SHM2 (second series), stronger effect = lower value) 0.972; (S. cerevisiae deletion strains, locus YLR085C, strain ARP6, stronger effect = lower value) 1.08; (S. cerevisiae deletion strains, locus YLR262C, strain YPT6, stronger effect = lower value) 0.998; (S. cerevisiae deletion strains, locus YML094W, strain GIM5, stronger effect = lower value) 1.03; (S. cerevisiae deletion strains, locus YMR219W, strain ESC1, stronger effect = lower value) 0.985; under setting [9], 0.938. The normalized growth under setting [10] was 0.964; the normalized growth (S. cerevisiae deletion strains, locus YNL298W, strain CLA4 (second series), stronger effect = lower value) is 1.06; the normalized growth under setting [16] was 0.981; the normalized growth (S. cerevisiae deletion strains, locus YNR030W, strain Alg12, stronger effect = lower value) is 1.03; the normalized growth (S. cerevisiae deletion strains, locus YOL006C, strain TOP1, stronger effect = lower value) was 1.06; the normalized growth under setting [17] is 0.906. For the same molecule, the normalized growth reads like this: under setting [15], 1.02; (S. cerevisiae deletion strains, locus YPR135W, strain CTF4, stronger effect = lower value) 1.03; (S. cerevisiae strains, strain wild type, stronger effect = lower value) 1.02.
